In PubChem BioAssay (Tox21) one finds Potency data, which are given here for 21 molecules.

A short description of assay [1]: A CellTox Green Cytotoxicity Assay to monitor cytotoxicity in HepG2 cells - 32 hour (AID 1224883). Further: nearly all actives have a fitted effect of over 50% in size. Further: potency means the concentration at half of the fitted maximal effect. The gist of the method: (§1)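 HepG2 cells were seeded together with the CellTox Green dye at 600 cells/well, left 5 h at 37 C/5% CO2, then given compounds in DMSO. Fluorescence from dye bound to dead-cell DNA was read repeatedly over 40 h of treatment at 37 C.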
Assay [2] can be described thus: A CellTox Green Cytotoxicity Assay to monitor cytotoxicity in HEK293 cells - 8 hour (AID 1224884). Further: nearly all actives have a fitted effect of over 35% in size. Put shortly:
(§2)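 HEK293 cells premixed with CellTox Green dye were seeded at 600 cells/well and left 5 h at 37 C/5% CO2 before pin transfer of 23 nL compound in DMSO. Fluorescence from dye bound to dead-cell DNA was read during 40 h treatment.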

A short description of assay [3]: qHTS RealTime-Glo MT Cell Viability Assay in HepG2 cells - 16 hour (AID 1224885). Further: nearly all actives have a fitted effect of over 50% in size. Further: potency means the concentration at half of the fitted maximal effect. The gist of the method:
(§3)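 HepG2 cells (600/well) were dispensed with RealTime-Glo reagents, incubated 5 h at 37 °C, then treated with compounds in DMSO for up to 40 h. Nonlytic NanoLuc luminescence reflecting viable cells was read at each stated time point.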
Background: qHTS replaces the single test concentration by a dilution series.

The nature of assay [4]: qHTS RealTime-Glo MT Cell Viability Assay in HEK293 cells - 24 hour (AID 1224886). Further: nearly all actives have a fitted effect of over 50% in size. Further: potency means the concentration at half of the fitted maximal effect. The gist of the method:
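HEK293 cells seeded with NanoLuc/prosubstrate reagent, rested 5 h at 37 C, then dosed and kept at 37 C up to 40 h. Nonlytic real-time luminescence from viable cells read at 0, 8, 16, 24, 32 and 40 h.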

Assay [5] can be described thus: qHTS RealTime-Glo MT Cell Viability Assay in HEK293 cells - 8 hour (AID 1224887). Further: nearly all actives have a fitted effect of over 50% in size. Further: potency means the concentration at half of the fitted maximal effect. The gist of the method:
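HEK293 cells mixed with RealTime-Glo reagents (NanoLuc plus cell-permeant prosubstrate) at 600 cells/well, preincubated 5 h at 37 C/5% CO2, then given 23 nL compound in DMSO. Nonlytic luminescence from viable cells was read at 0, 8, 16, 24, 32 and 40 h.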

Assay [6] is described as follows: A CellTox Green Cytotoxicity Assay to monitor cytotoxicity in HEK293 cells - 16 hour (AID 1224888). Further: nearly all actives have a fitted effect of over 35% in size. Put shortly: as §2
Assay [7] can be described thus: qHTS RealTime-Glo MT Cell Viability Assay in HepG2 cells - 0 hour (AID 1224889). Further: nearly all actives have a fitted effect of over 50% in size. The gist of the method: as §3
The nature of assay [8]: A CellTox Green Cytotoxicity Assay to monitor cytotoxicity in HepG2 cells - 8 hour (AID 1224890). Further: nearly all actives have a fitted effect of over 45% in size. The gist of the method: as §1
Assay [9] is described as follows: qHTS assay to identify small molecule antagonists of the estrogen receptor alpha (ER-alpha) signaling pathway using the BG1 cell line in the presence of 0.1 nM 17-beta-estradiol - cell viability counter screen (AID 1259241). Further: nearly all actives have a fitted effect of over 40% in size. Further: potency means the concentration at half of the fitted maximal effect. The gist of the method: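 The cell line endogenously expresses full-length ER-alpha and carries four EREs driving luciferase. Cells are cultured 5 days hormone-free, treated 22 hr with compounds and 0.1 nM estradiol, then viability is read by fluorescence.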

The nature of assay [10]: qHTS assay to identify small molecule antagonists of the androgen receptor (AR) signaling pathway using the MDA cell line in the presence of 0.5 nM R1881 - cell viability counter screen (AID 1259242). Further: nearly all actives have a fitted effect of over 45% in size. Further: potency means the concentration at half of the fitted maximal effect. The gist of the method: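 MDA-kb2 cells (human breast carcinoma, stably carrying MMTV-luciferase reporter) were exposed to compounds with 0.5 nM R1881 (final) for 16 hr at 37C, 0% CO2; viability then read as live-cell protease fluorescence (CellTiter-Fluor, 30 min) in the same wells.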

SMILES strings stand for the structures. Several values for one entry are separate records, joined by “and”; a condition that tells them apart may be missing. Equal entries are not always repeated. Inconclusive results are not listed. More than one record can exist for a structure, and the calls need not agree. Activity calls are given as the source filed them. The call rests on the fitted dose curve; in most records, active means well fitted curve in the direction sought with a large enough effect in the repeat runs; inconclusive means weak or mixed curves; inactive means no such curve, though single readings can be large; an effect the other way counts as inactive or inconclusive.

Consider `COc1ccc(N)cc1N`, for which the Potency entry in [1], in [2], in [3], in assay [6], in [7] and in [8] was “inactive” in each case. Also, the Potency in assay [4] is 40.1 µM (active); in assay [5], 25.3 µM (active).
Turning to `BrCBr`, the Potency result in assay [1], in assay [2], in assay [3], in assay [4], in assay [5] and in assay [6] was “inactive” in each case. In addition, the Potency result in [7], in [8] and in assay [9] was “inactive” in each case.
On to `C1CCC2CCCCC2C1` (stereo not drawn), for which the Potency entry in assay [1], in [2], in [3], in [4], in [5] and in [6] was “inactive” throughout. Besides, the Potency entry in [7], in assay [8], in [9] and in assay [10] was “inactive” each time.
Consider `Cc1cc(C)c(C2=C(OC(=O)CC(C)(C)C)C3(CCCC3)OC2=O)c(C)c1`, for which the Potency result in assay [1], in assay [2], in [3], in assay [4], in assay [5] and in [6] was “inactive” throughout. The Potency result in assay [7], in [8] and in assay [9] was “inactive” throughout.
For `N#Cc1ccc(O)cc1`, the Potency entry in [1], in assay [2], in assay [3], in assay [4], in assay [5] and in assay [6] was “inactive” in each case. For the same molecule, the Potency entry in assay [7], in assay [8] and in [9] was “inactive” in each case.
`Clc1ccc(C(c2ccc(Cl)cc2)C(Cl)(Cl)Cl)cc1`: the Potency result in [1], in assay [2], in assay [3], in assay [6], in assay [7] and in assay [8] was “inactive” in each case. For the same molecule, the Potency entry in assay [9] and in assay [10] was “inactive” each time. The Potency in [4] was 39.2 µM (active) and 43.6 µM (active); in assay [5], 39.2 µM (active).
For the molecule `CCCCCCCCCCBr`, the Potency result in assay [1], in assay [2], in assay [3], in assay [4], in assay [5] and in [6] was “inactive” in each case. The Potency entry in assay [7], in assay [8], in assay [9] and in assay [10] was “inactive” in each case.
As to `Nc1ccccc1C(=O)OC/C=C/c1ccccc1`, the Potency entry in assay [1], in assay [2], in assay [3], in assay [6], in assay [7] and in assay [8] was “inactive” each time. In addition, the Potency entry in assay [9] and in assay [10] was “inactive” throughout. Besides, the Potency in assay [4] and in assay [5] was 24.6 µM (active) throughout.
With `CN(C)C(=S)S`, the Potency in assay [1] was 17.7 µM (active) and 5.45 µM (active) and 11 µM (active); in assay [3] it was “inactive and 15.5 µM (active)”; in [4] it was 11.2 µM (active) and 1.73 µM (active) and 11 µM (active); in assay [9], 43.3 µM (active). Besides, the Potency entry in [2], in [5], in [6], in [7] and in assay [8] was “inactive” throughout.
In the case of `COC[C@H](C)N(C(=O)CCl)c1c(C)csc1C`, the Potency entry in [1], in assay [2], in assay [3], in [4], in assay [5] and in assay [6] was “inactive” throughout. Besides, the Potency entry in [7], in [8], in assay [9] and in assay [10] was “inactive” throughout.
`O=c1[nH]c2ccccc2n1CCCN1CCC(n2c(=O)[nH]c3cc(Cl)ccc32)CC1`: the Potency in assay [1] was 21.3 µM (active); in assay [4] it was 9.52 µM (active); in [5], 9.52 µM (active). Moreover, the Potency entry in assay [2], in [3], in assay [6], in [7], in assay [8] and in [9] was “inactive” in each case. The Potency result in assay [10] was “inactive”.
With `Cc1cccc(OP(=O)(Oc2cccc(C)c2)Oc2cccc(C)c2)c1`, the Potency entry in assay [1], in assay [2], in [3], in [4], in [5] and in assay [6] was “inactive” throughout. In addition, the Potency result in assay [7], in assay [8], in assay [9] and in assay [10] was “inactive” each time.
For the molecule `CC(C)(COCC1CO1)COCC1CO1` (stereo not drawn), the Potency entry in [1], in assay [2], in assay [3], in [4], in assay [5] and in assay [6] was “inactive” each time. Also, the Potency entry in [7], in assay [8], in assay [9] and in [10] was “inactive” in each case.
Regarding `N#C/C=C/c1ccccc1`, the Potency result in assay [1], in [2], in assay [3], in [4], in assay [5] and in assay [6] was “inactive” in each case. Moreover, the Potency entry in [7], in [8], in assay [9] and in assay [10] was “inactive” each time.
With `CC(C)(C)OO`, the Potency result in [1], in [2], in assay [3], in assay [4], in assay [5] and in [6] was “inactive” each time. In addition, the Potency result in [7], in [8], in [9] and in assay [10] was “inactive” each time.
For the molecule `Cc1cc(Cl)ccc1O[C@H](C)C(=O)O`, the Potency result in [1], in assay [2], in assay [3], in [4], in assay [5] and in assay [6] was “inactive” each time. For the same molecule, the Potency entry in assay [7], in assay [8], in [9] and in assay [10] was “inactive” each time.
Regarding `CC(c1ccc(O)cc1)c1ccc(O)cc1`, the Potency result in assay [1], in assay [2], in [3], in assay [5], in assay [6] and in [7] was “inactive” throughout. Moreover, the Potency entry in assay [8], in assay [9] and in assay [10] was “inactive” throughout. In addition, the Potency in assay [4] was 45.9 µM (active) and inactive.
Take `C[C@H]1O[C@@H](O[C@H]2[C@@H](O)C[C@H](O[C@H]3[C@@H](O)C[C@H](O[C@H]4CC[C@@]5(C)[C@H](CC[C@@H]6[C@@H]5CC[C@]5(C)[C@@H](C7=CC(=O)OC7)CC[C@]65O)C4)O[C@@H]3C)O[C@@H]2C)C[C@H](O)[C@@H]1O`: the Potency result in assay [1], in assay [2], in assay [3], in assay [5], in [6] and in assay [7] was “inactive” each time. In addition, the Potency result in assay [8], in assay [9] and in [10] was “inactive” in each case. For the same molecule, in [4], the Potency is 34.9 nM (active) and 84.9 nM (active).
Turning to `O=C(CCl)Nc1ccccc1`, the Potency result in assay [1], in assay [2], in assay [3], in assay [5], in assay [6] and in [7] was “inactive” in each case. Also, the Potency entry in [8] was “inactive”. The values for the Potency in assay [4], in [9] and in [10] were 43.6 µM (active), 61.1 µM (active) and 61.1 µM (active), respectively.
With `CCCCCCCCCCCCBr`, the Potency result in [1], in [2], in [3], in assay [4], in [5] and in [6] was “inactive” each time. For the same molecule, the Potency result in assay [7], in assay [9] and in [10] was “inactive” in each case.
For the molecule `CC(=[OH+])/C=C(/C)[O-].CC(=[OH+])/C=C(\C)[O-].CC(=[OH+])/C=C(\C)[O-].[Al]`, the Potency result in assay [1], in [2], in assay [3], in [4], in assay [5] and in [6] was “inactive” in each case. In addition, the Potency entry in [7], in assay [8], in assay [9] and in [10] was “inactive” throughout.
